About 79,000 compounds went through this panel and 15% of them were active in at least one assay; those are over-represented in the sample as a whole. Activity calls are given as the source filed them. Rule as the data show it: active = growth inhibition above about 70%; inactive = the rest.

This note sets out measurements from PubChem BioAssay (NCI).

One assay in a line: NCI Yeast Anticancer Drug Screen. Data for the cln2 rad14 strain (AID 165).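 Also: 0% = growth equal to vehicle treated cultures.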 The settings on record: S. cerevisiae cln2 rad14 strain, at 50.0 µM, active compounds read high. Summed up: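 Each compound was tested on cln2 rad14 yeast. Inhibition of growth was calculated against vehicle-exposed controls.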
`COc1ccc(OC)c(/C=C/C(=O)NC(CO)CSCSC)c1` (stereo not given): the growth inhibition is -10.8% (inactive).
The same measure, in the same setting: as for `CC(=O)Nc1ccc(S(=O)(=O)N/N=C/c2ccc3c(c2)OCO3)cc1`, the figure is 2.15% (inactive); as for `CCCC(CC/C(C)=N/NC(N)=O)[N+](=O)[O-]` (stereo not given), -9.55% (inactive).
Same read-out and setting: the figure for `O=CC(NC(=O)C(O)C(O)C(O)C(O)CO)C(O)C(O)C(O)CO` (stereo not given) is -40% (inactive); for `NC(=O)C1CCc2ccccc2C1` (stereo not given) it is 3% (inactive); for `Cc1ccc(S(=O)(=O)N/N=C2/CCC(C(C)(C)C)CC2Br)cc1` (stereo not given) it is -2.9% (inactive).
Regarding `CCN(c1ccccc1)c1ncnc2nc[nH]c12`, the growth inhibition was -28.9% (inactive).
Regarding `Cc1ccc(S(=O)(=O)C(=S)N(C)N(C)C)cc1`, the growth inhibition is -12.9% (inactive).
On the same count and under the same terms, as for `OC1CCC2=C(C1)C1CCC2C1` (stereo not given), the figure is -18.4% (inactive); as for `O=C(Nc1ccc(Cl)c(Cl)c1)Oc1ccc(-c2ccccc2)cc1`, 43.6% (inactive).
Same read-out and setting: as for `Nc1nc(C2CCCC2)c(Br)c(=O)[nH]1`, the figure is 2.45% (inactive); as for `COC(=O)c1c(C=O)cccc1[N+](=O)[O-]`, 0.7% (inactive); as for `CN(C)CC1CCC/C(=C\c2ccccc2)C1=O` (stereo not given), 32.5% (inactive).
Take `CCN1N=CSC12C(=O)N(c1ccccc1)C(=O)N2c1ccccc1` (stereo not given): the growth inhibition was 0.35% (inactive).
Still for that read-out and setting: as for `CCOC(=O)C(N=Nc1ccccc1)C(=O)c1ccccc1` (stereo not given), the figure is -22.1% (inactive); as for `CCCC(C)(C)O`, -21.3% (inactive); as for `CCOC(=O)/C(C)=C(/C)Nc1ccccc1`, -28.9% (inactive).
The same measure, in the same setting: the figure for `CCn1c(C)nc([N+](=O)[O-])c1Sc1ncn[nH]1` is 5.1% (inactive).
On to `Cc1ccc(N=C2c3cc([N+](=O)[O-])ccc3-c3ccc([N+](=O)[O-])cc32)cc1`, for which the growth inhibition was -18.1% (inactive).
Regarding `CCCC[N+](CCCC)(CCCC)CC(=O)[O-]`, the growth inhibition is -45.1% (inactive).
For `O=C(N/N=C/C=C/c1ccccc1)NNC(=O)c1cc([N+](=O)[O-])cc([N+](=O)[O-])c1`, the growth inhibition was 13.8% (inactive).
Still for that read-out and setting: as for `CC(O)c1nc2c3ccccc3ccc2n1C` (stereo not given), the figure is -42.6% (inactive).
Still for that read-out and setting: the figure for `Cc1cccc(C(=O)OCc2ccccc2CN2CCCCC2)c1` is -21.6% (inactive).
In the case of `CC(=O)OCc1cocc1COC(C)=O`, the growth inhibition is -3.2% (inactive).
For the compound `C=CCOC(=O)NC1C(OC(C)[C@@H](NC(=O)OCc2ccccc2)C(=O)OC(C)(C)C)OC(COC(C)=O)C(OC(C)=O)C1OC(C)=O` (stereo not given in full), the growth inhibition was 22.1% (inactive).
On the same count and under the same terms, the figure for `COc1ccc(CCN2C(CC(=O)c3ccccc3)CCCC2CC(=O)c2ccccc2)cc1OC` (stereo not given) is -0.2% (inactive); for `CCCCC(CC)COS(=O)(=O)O` (stereo not given) it is -42% (inactive).
Still for that read-out and setting: the figure for `C=C1CC(CCCCC2CC(=C)C(=O)O2)OC1=O` (stereo not given) is -104% (inactive); for `Clc1ccc(Nc2ncnc3oc(-c4ccccc4)c(-c4ccccc4)c23)cc1` it is -5.05% (inactive); for `CCn1c(=O)c(Cl)c2n(C)c3ccccc3n2c1=O` it is -4.4% (inactive).
Still for that read-out and setting: the figure for `CCC(=O)Oc1cccc2ccccc12` is -14.3% (inactive).
As for `CCOc1cc2c(cc1C(C)c1ccc(OCc3ccccc3)cc1)OCO2` (stereo not given), the growth inhibition was 1.25% (inactive).
The same measure, in the same setting: the figure for `C[N+]12CCCCC1CC2` (stereo not given) is -39.5% (inactive); for `COc1cc(-c2nnc3n2NC=C(C(=O)O)S3)cc(OC)c1OC` it is 5.45% (inactive).
`CCOC(=O)C(Cc1ccccc1Cl)(NC(C)=O)C(=O)OCC`: the growth inhibition is -10.2% (inactive).
As to `CC(Nc1ncccn1)Nc1ncccn1`, the growth inhibition is -29.9% (inactive).
Still for that read-out and setting: the figure for `CCN(CC)c1ccc(N=C2C=CC(=O)C(NC(C)=O)=C2)c(C)c1` is -8.15% (inactive); for `Cc1ccc(C(=O)Cc2nc3c([nH]c2=O)c(C)nn3-c2ccccc2)c(C)c1` it is 12.7% (inactive).
Regarding `Cc1nc(-n2nc(-c3ccccc3)cc2-c2ccccc2)sc1C(/C=C/c1ccc([N+](=O)[O-])cc1)=N/NC(N)=S`, the growth inhibition is -18.3% (inactive).
Same read-out and setting: as for `O=S(Cc1cc2c(cc1Br)OCO2)c1ccccc1` (stereo not given), the figure is -22.4% (inactive).

Another assay in a line: NCI Yeast Anticancer Drug Screen. Data for the bub3 strain (AID 167). The settings on record: S. cerevisiae bub3 mutant strain, at 50.0 µM, active compounds read high. Summed up: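 Part of a panel of yeast mutants defective in DNA damage repair or cell cycle regulation. Each strain is grown with compound, and inhibition is calculated relative to solvent-treated cultures.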
In the case of `COc1ccc(OC)c(/C=C/C(=O)NC(CO)CSCSC)c1` (stereo not given), the growth inhibition was 21.5% (inactive).
Consider `CC(=O)Nc1ccc(S(=O)(=O)N/N=C/c2ccc3c(c2)OCO3)cc1`, for which the growth inhibition was -33.7% (inactive).
Same read-out and setting: the figure for `CCCC(CC/C(C)=N/NC(N)=O)[N+](=O)[O-]` (stereo not given) is 4.75% (inactive); for `O=CC(NC(=O)C(O)C(O)C(O)C(O)CO)C(O)C(O)C(O)CO` (stereo not given) it is -0.95% (inactive); for `NC(=O)C1CCc2ccccc2C1` (stereo not given) it is -5.15% (inactive).
Turning to `Cc1ccc(S(=O)(=O)N/N=C2/CCC(C(C)(C)C)CC2Br)cc1` (stereo not given), the growth inhibition was 17.4% (inactive).
Still for that read-out and setting: the figure for `CCN(c1ccccc1)c1ncnc2nc[nH]c12` is 19.9% (inactive); for `Cc1ccc(S(=O)(=O)C(=S)N(C)N(C)C)cc1` it is 25.4% (inactive); for `OC1CCC2=C(C1)C1CCC2C1` (stereo not given) it is -12% (inactive).
`O=C(Nc1ccc(Cl)c(Cl)c1)Oc1ccc(-c2ccccc2)cc1`: the growth inhibition is 87.5% (active).
Consider `Nc1nc(C2CCCC2)c(Br)c(=O)[nH]1`, for which the growth inhibition is 2.7% (inactive).
Same read-out and setting: as for `COC(=O)c1c(C=O)cccc1[N+](=O)[O-]`, the figure is -14.1% (inactive); as for `CN(C)CC1CCC/C(=C\c2ccccc2)C1=O` (stereo not given), 38.5% (inactive).
The same measure, in the same setting: the figure for `CCN1N=CSC12C(=O)N(c1ccccc1)C(=O)N2c1ccccc1` (stereo not given) is -14.7% (inactive).
For the compound `CCOC(=O)C(N=Nc1ccccc1)C(=O)c1ccccc1` (stereo not given), the growth inhibition was 38.8% (inactive).
For `CCCC(C)(C)O`, the growth inhibition was 10.4% (inactive).
Still for that read-out and setting: the figure for `CCOC(=O)/C(C)=C(/C)Nc1ccccc1` is -10.1% (inactive); for `CCn1c(C)nc([N+](=O)[O-])c1Sc1ncn[nH]1` it is -7.05% (inactive).
In the case of `Cc1ccc(N=C2c3cc([N+](=O)[O-])ccc3-c3ccc([N+](=O)[O-])cc32)cc1`, the growth inhibition is -4% (inactive).
Take `CCCC[N+](CCCC)(CCCC)CC(=O)[O-]`: the growth inhibition was -8.3% (inactive).
The same measure, in the same setting: as for `O=C(N/N=C/C=C/c1ccccc1)NNC(=O)c1cc([N+](=O)[O-])cc([N+](=O)[O-])c1`, the figure is 2.65% (inactive).
Still for that read-out and setting: as for `CC(O)c1nc2c3ccccc3ccc2n1C` (stereo not given), the figure is -1.25% (inactive).
Still for that read-out and setting: as for `Cc1cccc(C(=O)OCc2ccccc2CN2CCCCC2)c1`, the figure is 2.85% (inactive); as for `CC(=O)OCc1cocc1COC(C)=O`, -4.1% (inactive); as for `C=CCOC(=O)NC1C(OC(C)[C@@H](NC(=O)OCc2ccccc2)C(=O)OC(C)(C)C)OC(COC(C)=O)C(OC(C)=O)C1OC(C)=O` (stereo not given in full), -1.55% (inactive).
Consider `COc1ccc(CCN2C(CC(=O)c3ccccc3)CCCC2CC(=O)c2ccccc2)cc1OC` (stereo not given), for which the growth inhibition is 0.65% (inactive).
For `CCCCC(CC)COS(=O)(=O)O` (stereo not given), the growth inhibition is -27% (inactive).
Take `C=C1CC(CCCCC2CC(=C)C(=O)O2)OC1=O` (stereo not given): the growth inhibition was -12.7% (inactive).
The same measure, in the same setting: as for `Clc1ccc(Nc2ncnc3oc(-c4ccccc4)c(-c4ccccc4)c23)cc1`, the figure is -4.1% (inactive); as for `CCn1c(=O)c(Cl)c2n(C)c3ccccc3n2c1=O`, 10.6% (inactive).
Same read-out and setting: as for `CCC(=O)Oc1cccc2ccccc12`, the figure is -24.9% (inactive); as for `CCOc1cc2c(cc1C(C)c1ccc(OCc3ccccc3)cc1)OCO2` (stereo not given), -2.1% (inactive); as for `C[N+]12CCCCC1CC2` (stereo not given), -40.3% (inactive).
Turning to `COc1cc(-c2nnc3n2NC=C(C(=O)O)S3)cc(OC)c1OC`, the growth inhibition is 28.2% (inactive).
Still for that read-out and setting: the figure for `CCOC(=O)C(Cc1ccccc1Cl)(NC(C)=O)C(=O)OCC` is 11.8% (inactive); for `CC(Nc1ncccn1)Nc1ncccn1` it is -1.95% (inactive); for `CCN(CC)c1ccc(N=C2C=CC(=O)C(NC(C)=O)=C2)c(C)c1` it is 14.1% (inactive).
The same measure, in the same setting: as for `Cc1ccc(C(=O)Cc2nc3c([nH]c2=O)c(C)nn3-c2ccccc2)c(C)c1`, the figure is -0.85% (inactive); as for `Cc1nc(-n2nc(-c3ccccc3)cc2-c2ccccc2)sc1C(/C=C/c1ccc([N+](=O)[O-])cc1)=N/NC(N)=S`, 44.4% (inactive).
On the same count and under the same terms, as for `O=S(Cc1cc2c(cc1Br)OCO2)c1ccccc1` (stereo not given), the figure is -37.7% (inactive).
